IMPase Li cell – qHTS Assay for Identifying the Cell-Membrane Permeable IMPase Inhibitors: Potentiation with Lithium; CHO-M1 cells, IP1 TR-FRET (IP-One), carbachol + lithium; Potency, µM (doses to about 59.4 µM), inactives show at the highest dose activity, negative = IMPase inhibition, hits mostly inhibitors; actives 0.35% (n = 210,000); AID 1457, 2008;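 further: IP1 builds up when IMPase is blocked and the TR-FRET signal falls; potency means the concentration at half of the fitted maximal effect; plate controls were basal vehicle for no effect and high inhibitor control for full effect; nearly all actives have a fitted effect of over 50% in size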
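Test compounds were applied to CHO-M1 cells previously cultured for 16–30 h at 2000 per well. A small lithium amount accompanied them; after 30 min at 37C, IP1 was quantified by TR-FRET.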
IMPase inh – qHTS Assay for Identifying the Cell-Membrane Permeable IMPase Inhibitors | AID 901, 2007 | 120,000 tested, under 10 active | inhibition (IP1 accumulation), % at 46.1 µM | Inositol monophosphatase 1 (Rattus norvegicus), P97697 | CHO-M1 cells, IP1 accumulation, HTRF TR-FRET ratio; active means well fitted curve in the direction sought with a large enough effect in the signal ratio, not every such curve was filed as active; inconclusive means small, poorly fitted or top-dose-only effect, or a change in a side signal; inactive means no such curve, though single readings can be large or run the other way; the % refers to the signal ratio;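 further: cells stimulated with carbachol in lithium chloride buffer; plate controls were DMSO basal wells for no effect and reference inhibitor wells for full effect; higher means more IMPase inhibition seen as more IP1 and lower FRET ratio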
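CHO-M1 cells (CHO stably expressing M1 receptor), compound up to 46 uM final, stimulated with carbachol (50 uM as added) in buffer with 50mM LiCl, pH 7.4, 30 min at 37C. Cytosolic IP1 read by TR-FRET; AC50 from Hill fits.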
PNC assembly inh – High Content Assay for Compounds that inhibit the Assembly of the Perinucleolar Compartment. actives 3.1% (n = 140,000). PC3M PTB-GFP, PNC prevalence imaging, 16 h; hits give low values. activity change (PNC), negative = inhibition, % at 10 µM. AID 2417, 2010;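 active means readout at or below -70, meaning at least 70% loss of cells showing the perinucleolar compartment, a nuclear body marking cancer cells; inconclusive means readout between -30 and a set limit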;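 further: plate controls were DMSO wells for no effect and camptothecin positive control wells for full effect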
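Compounds are pinned in duplicate onto adhered PC3M cells stably expressing GFP-tagged PTB and incubated 16 h at 37 C. Cells are then fixed, nuclei stained with Hoechst, and PNC-positive cells counted.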
ALOX12 inhib – qHTS Assay for Inhibitors of 12-hLO (12-human lipoxygenase); Polyunsaturated fatty acid lipoxygenase ALOX12 (Homo sapiens), P18054; purified 12-hLO, xylenol orange hydroperoxide absorbance; Potency, µM (series often up to 57.1 µM), without a hit: top-dose activity change, negative = inhibition, most hits filed as inhibitors; actives 0.12% (n = 150,000); AID 1452, 2008; further: potency means the concentration at half of the fitted maximal effect; nearly all actives have a fitted effect of over 55% in size
Target sequence (P18054 whole entry, looked up): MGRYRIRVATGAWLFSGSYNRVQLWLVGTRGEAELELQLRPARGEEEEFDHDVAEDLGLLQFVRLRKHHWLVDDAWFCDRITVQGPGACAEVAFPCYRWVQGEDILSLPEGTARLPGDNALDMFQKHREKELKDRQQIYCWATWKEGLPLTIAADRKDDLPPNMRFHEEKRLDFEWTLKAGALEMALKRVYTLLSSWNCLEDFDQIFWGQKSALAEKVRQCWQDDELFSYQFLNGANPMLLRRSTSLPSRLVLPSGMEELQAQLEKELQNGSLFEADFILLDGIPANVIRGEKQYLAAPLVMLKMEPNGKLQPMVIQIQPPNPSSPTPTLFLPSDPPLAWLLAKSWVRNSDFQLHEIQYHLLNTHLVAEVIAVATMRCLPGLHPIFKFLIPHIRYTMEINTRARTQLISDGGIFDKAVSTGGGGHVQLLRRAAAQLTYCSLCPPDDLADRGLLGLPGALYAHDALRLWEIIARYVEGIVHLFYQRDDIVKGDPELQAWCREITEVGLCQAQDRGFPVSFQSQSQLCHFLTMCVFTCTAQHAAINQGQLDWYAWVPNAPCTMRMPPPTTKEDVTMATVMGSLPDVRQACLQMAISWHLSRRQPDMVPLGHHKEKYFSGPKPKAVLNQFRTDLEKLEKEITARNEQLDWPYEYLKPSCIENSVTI
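Hydroperoxide output read as Fe(III)-xylenol orange absorbance, 573-to-405 nm ratio, after 30 min reaction with 40 uM arachidonic acid. Enzyme: 150 nM purified human 12hLO, 15 min compound preincubation; 25 mM Hepes pH 7.0, room temperature.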
Active calls of the source: *; ? = inconclusive; / = not tested or not shown; [ ] = another dose, or the depositor's remark. This excerpt belongs to a sample that is enriched for hits. Unless noted, the call rests on the fitted dose curve; in most records, active means well fitted curve in the direction sought with a large enough effect; inconclusive means small, poorly fitted or top-dose-only effect, or another doubt; inactive means no such curve, though single readings can be large; an effect the other way counts as inactive or inconclusive. Unless noted, on the % scale 0 is the no-effect control and ±100 the full control effect.

SMILES | IMPase Li cell | IMPase inh | PNC assembly inh | ALOX12 inhib
CCc1ccc(C(=O)COC(=O)c2ccc(-c3nnc(-c4ccccc4)o3)cc2)cc1 | 3.5µM* | 5 | 81 | 9%
CCCCNC(=S)NNC(=O)c1cccnc1 | 0% | / | -87* | -1%
CN1CC=C2C(C#N)=C(N)C(C#N)(C#N)[C@H](c3cccs3)[C@H]2C1 | 4% | -13 | -94* | -3%
O=C(OC(c1ccc(NS(=O)(=O)c2ccccc2)cc1)(C(F)(F)F)C(F)(F)F)c1ccccc1 | 23% | / | -26 | 0%
CN=C(Nc1ccc(C(=O)OC)cc1)SC1CC(=O)N(c2ccccc2F)C1=O (stereo unspecified) | 9%[38.3 µM] | 14 | -108* | -1%
COC(=O)Cn1c(=NC(=O)c2ccc(Cl)s2)sc2cc(C)ccc21 | -27% | / | -119* | 3%
CCOc1cc(/C=N/NC(=O)CN2CCOCC2)ccc1OCc1ccccc1 | 2% | / | 0 | -1%
CCc1c(C(=O)NC2CCCC2)csc1C | 3% | -6 | -99* | -5%
CCOC(=O)N/N=C/c1cn(Cc2ccc(Cl)cc2)c2ccccc12 | -3% | / | -105* | -1%
COC(=O)Cn1c(=NC(=O)c2sc3ccccc3c2Cl)sc2cc(S(N)(=O)=O)ccc21 | -17% | / | 25 | 1%
O=C(C1=C(O)C(=O)N(Cc2ccco2)C1c1cccnc1)c1cc2ccccc2o1 (stereo unspecified) | 8.9µM* | ? | 37 | -9%
N#Cc1cc2c(=O)n3ccccc3nc2n(CCN2CCOCC2)c1=O | 1%[38.3 µM] | -3 | -12 | 1%
COc1ccc(-c2nc3ccccc3s2)cc1NC(=O)c1ccccc1OC | / | -2 | / | /
CCCCS(=O)(=O)N1CCc2nc(-c3ccc(OC)cc3C)c3c(c2C1)CO[C@@H](c1ccccc1)C3 | 9% | / | / | 3%[11.4 µM]
CCSc1nnc2c(n1)OC(c1ccc(OC)c(OC)c1)N(C(C)=O)c1ccccc1-2 (stereo unspecified) | / | -2 | / | /
COc1nc(C)ccc1-c1noc(-c2ccccn2)n1 | 20%[38.3 µM] | 0 | 6 | 1%
O=C(NCC1CC1)[C@H]1C[C@@H]1[C@H](NP(=O)(c1ccccc1)c1ccccc1)c1ccccc1 | -1% | / | / | -2%
COc1ccc(-c2cc(C(=O)N/N=C\c3cc(OC)c(OC)c(OC)c3)[nH]n2)cc1 | / | / | / | 2%
CCNc1ncc2nc(-c3ccc(Cl)cc3)c(=O)n(C3CC3)c2n1 | 5µM* | / | / | -3%
Cn1c(=O)[nH]c(=O)c2c1nc(N1CCOCC1)n2CCCSc1ncccn1 | -11%[38.3 µM] | 2 | -114* | -4%
C=C1C(=O)[C@]23[C@H](O)[C@H]1CC[C@H]2[C@@]12COC3(O)[C@H](O)[C@@H]1C(C)(C)CC[C@@H]2O | 13% | / | / | -12%[0.00818 µM]
CCCNC(=O)COc1ccc(S(=O)(=O)Nc2ccc(C)cc2)cc1 | 7%[38.3 µM] | -4 | ? | 1%
O=C(O)c1ccc(NS(=O)(=O)c2ccsc2C(=O)O)c(O)c1 | -10% | / | / | -1%
CCOC(=O)C1(c2csc(N)n2)COC(=O)C1 (stereo unspecified) | -4%[38.3 µM] | 13 | -14 | -3%
CCC1Oc2ccccc2N(CC(=O)Nc2ccc3c(c2)OCCO3)C1=O (stereo unspecified) | 0% | -15[1.84 µM] | -94* | 0%
SMILES | IMPase Li cell | IMPase inh | PNC assembly inh | ALOX12 inhib
Cc1cccc(Cn2ccc(N)n2)c1 | 22% | / | / | /
COC(=O)c1cccnc1-n1c(=O)c2cccnc2n(Cc2ccc([N+](=O)[O-])cc2)c1=O | 3% | / | / | /
COc1cccc2cc(C(=O)NC(C)C3CCCO3)c(=O)oc12 (stereo unspecified) | 24%[38.3 µM] | 9[1.84 µM] | -87* | 3%
CN(C)/N=C/c1ccc(Sc2ccccc2[N+](=O)[O-])o1 | 18% | / | / | /
CC(Oc1ccccc1)C(=O)NC1CCN(Cc2ccccc2)CC1 (stereo unspecified) | 46%[38.3 µM] | 8 | -84* | -1%
COC(=O)c1sc(S(=O)(=O)NCc2cccs2)c(C(=O)OC)c1C | 18% | 4 | -111* | -7%
Cc1c(C(=O)N/N=C/c2ccc(N(C)C)cc2)[nH]c2ccc(Cl)cc12 | -5% | / | -113* | -1%
C#CCNC(=O)C1CCN(c2ccc(S(=O)(=O)N3CCOCC3)cc2Cl)CC1 | 9% | / | / | /
Cc1cc2cc3c(cc2nc1SCC(=O)O)CCC3 | 3.5µM* | / | / | /
CSc1ccccc1NC(=O)CN(Cc1ccccc1)S(C)(=O)=O | 22%[38.3 µM] | 2 | 49 | -4%
O=C(CN(C(=O)CNC(=O)c1ccco1)c1ccc2c(c1)OCCO2)NC1CCCC1 | -1% | / | / | /
CC(=O)c1oc2ccccc2c1NC(=O)CCCN1C(=O)c2ccccc2C1=O | 13µM* | 7 | 13 | -4%
Cc1ccc(NC(=S)NNC(=O)C2CC2c2ccc(C)cc2)cc1 (stereo unspecified) | 0% | 2 | -100* | -14%
NNC(=O)/C(=N/Nc1ccccc1)S(=O)(=O)c1ccc(Cl)cc1 | -1% | / | ? | -5%
Cc1cccc2sc(NC(=O)c3ccc(NS(=O)(=O)c4cccs4)cc3)nc12 | -7% | / | -84* | -3%
O=C(c1ccc(Cc2nc3ccccc3[nH]2)cc1)N1CCOCC1 | / | / | / | -2%
COc1cc(OC)cc(C(C(=O)NC2CCCCC2)N(C(=O)c2ccno2)c2ccccc2)c1 (stereo unspecified) | 2% | 3 | 18 | 4%
CCOC(=O)n1c(=O)oc2cc(S(=O)(=O)N3CCCCC3)ccc21 | 9% | -4 | -100* | -3%
CN(C)c1ccnc(NCc2ccccc2)c1C#N | 1%[38.3 µM] | -14 | ? | -3%
O=C(Nc1nnc(-c2ccccc2SCc2ccccc2)s1)Nc1ccccc1F | -2%[38.3 µM] | ? | ? | 2%
O=C1C(Cc2cccc([N+](=O)[O-])c2)SC(=Nc2ccccc2)N1c1ccccc1 (stereo unspecified) | 11% | 5 | 3 | -3%
CCc1ccc2[nH]c(=O)c(CN(Cc3ccc(F)cc3)C(c3nnnn3CCN3CCOCC3)C(C)C)cc2c1 (stereo unspecified) | 38%[38.3 µM] | -8 | -81* | -17%
COCC(=O)NCc1ccc2c(c1)cc(C)n2C | 18% | / | -113* | 0%
Cc1ccc(C)c(/C(O)=C2\C(=O)C(=O)N(Cc3cccnc3)C2c2cccnc2)c1 (stereo unspecified) | 7.1µM* | -24 | 5 | -11%
COc1ccc(N2C(=O)CC(N3CCCCC3)C2=O)cc1 (stereo unspecified) | 8% | / | / | /
Cc1nn(C)c(C(=O)NNC(=S)NCc2ccco2)c1Cl | 19% | -11 | 232 | 2%
O=C(O)c1cccc(-c2ccc(/C=N/NC(=O)c3cccnc3)o2)c1 | 18% | / | -83* | -4%
C/C(=N\Nc1ccc(C(F)(F)F)cn1)c1ccc(S(=O)(=O)NCc2ccco2)cc1 | 13% | / | 14 | 0%
COc1ccc2nc(NC(=O)c3ccc(NS(=O)(=O)c4cccs4)cc3)sc2c1 | 12% | / | ? | -2%

Screening data deposited in PubChem BioAssay by National Center for Advancing Translational Sciences (NCATS).
